# Results filed as inconclusive are left out. Where a structure was tested more than once in an assay, its records may differ in their call. The source made the active and inactive calls. The calls were made as follows: active = hit-call score of the fitted dose curve at least 0.9, where 1 is the maximum; inconclusive = response in the unintended direction; inactive = score below 0.9.
# Experiments:
# [1] = TOX21_p53_BLA_p2_viability: Viability Assessment in the Tox21 HCT-116 p53 Agonism Beta-lactamase Assay, Phase 2 (AID 2283591);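 also: compound exposure lasted 16 h at 37 °C; actives lower the ATP signal meaning cytotoxicity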
# Outline: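 HCT116 p53-bla cells, 4000/well, dosed after 5 h plating (217-fold dilution of DMSO stocks) and incubated 16 h at 37C. Viability taken as cellular ATP by CellTiter-Glo luminescence after 30 min RT; signal loss marks cytotoxicity.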
# [2] = target: Cellular tumor antigen p53 (Homo sapiens) (UniProt P04637); test: TOX21_p53_BLA_p2_ratio: Tox21 HCT-116 p53 Agonism Beta-lactamase Assay, Ratio, Phase 2 (AID 2283592)
# Cellular tumor antigen p53 (Homo sapiens), sequence (P04637 whole entry, looked up): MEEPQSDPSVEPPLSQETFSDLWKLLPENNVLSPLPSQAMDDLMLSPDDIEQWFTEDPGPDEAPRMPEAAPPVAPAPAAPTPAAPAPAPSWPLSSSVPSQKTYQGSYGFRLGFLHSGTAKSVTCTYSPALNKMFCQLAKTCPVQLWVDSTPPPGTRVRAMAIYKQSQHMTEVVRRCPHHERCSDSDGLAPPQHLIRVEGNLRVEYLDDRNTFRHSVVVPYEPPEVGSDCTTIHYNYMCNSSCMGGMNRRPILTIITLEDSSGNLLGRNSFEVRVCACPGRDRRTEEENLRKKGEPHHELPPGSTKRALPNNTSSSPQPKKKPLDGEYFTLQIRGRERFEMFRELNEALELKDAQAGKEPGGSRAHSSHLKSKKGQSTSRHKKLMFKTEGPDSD
# Outline: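 Plated HCT116 p53-bla cells (4000/well) received compound after 5 h, then 16 h at 37C/5% CO2. CCF4-AM added, 2 h RT. Ratio of 460 to 530 nm emission taken as the p53 reporter signal.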
# [3] = TOX21_p53_BLA_p3_viability: Viability Assessment in the Tox21 HCT-116 p53 Agonism Beta-lactamase Assay, Phase 3 (AID 2283593);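 also: cells exposed to compound for 16 h before reading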
# Outline: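 HCT116 cells, 4000/well, dosed 5 h after plating by pin transfer (217-fold dilution from DMSO stock) and incubated 16 h at 37C, 5% CO2. Viability read as ATP luminescence with CellTiter-Glo after 30 min at room temperature.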
# [4] = target: Cellular tumor antigen p53 (Homo sapiens) (UniProt P04637); test: TOX21_p53_BLA_p3_ratio: Tox21 HCT-116 p53 Agonism Beta-lactamase Assay, Ratio, Phase 3 (AID 2283596)
# Outline: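 Cells were seeded at 4000/well, rested 5 h at 37C, then dosed with DMSO compound solutions (217-fold dilution) for 16 h. CCF4-AM substrate was loaded for 2 h at room temperature, and the 460/530 nm emission ratio was fitted for gain of signal versus DMSO.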
# [5] = TOX21_p53_BLA_p4_viability: Viability Assessment in the Tox21 HCT-116 p53 Agonism Beta-lactamase Assay, Phase 4 (AID 2283597);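 also: hits lower the luminescence signal meaning cytotoxicity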
# Outline: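 Readout: ATP luminescence (CellTiter-Glo), measured 30 min after reagent addition at RT. The reagent followed a 2 h CCF4-AM incubation, and the cells had been exposed to compound for 16 h at 37C.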
# [6] = target: Cellular tumor antigen p53 (Homo sapiens) (UniProt P04637); test: TOX21_p53_BLA_p5_ratio: Tox21 HCT-116 p53 Agonism Beta-lactamase Assay, Ratio, Phase 5 (AID 2283599)
# Outline: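 HCT-116 p53-bla cells (4000/well) plated 5 h, dosed with compound (217-fold DMSO dilution) for 16 h at 37 C; CCF4-AM substrate 2 h at room temperature. Activity is the 460/530 nm emission ratio (405 nm excitation), fitted in gain-of-signal direction versus DMSO.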
# [7] = TOX21_p53_BLA_p5_viability: Viability Assessment in the Tox21 HCT-116 p53 Agonism Beta-lactamase Assay, Phase 5 (AID 2283600)
# Outline: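 Workflow: seed 4000 cells per well, wait 5 h, add compounds (DMSO, 217-fold dilution), incubate 16 h, load CCF4-AM 2 h, add CellTiter-Glo, read luminescence after 30 min.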
# [8] = target: Cellular tumor antigen p53 (Homo sapiens) (UniProt P04637); test: TOX21_p53_BLA_p4_ratio: Tox21 HCT-116 p53 Agonism Beta-lactamase Assay, Ratio, Phase 4 (AID 2283601)
# Outline: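 HCT-116 p53 beta-lactamase reporter cells (4000/well) preincubated 5 h, then compound (217-fold dilution of DMSO stock) for 16 h at 37C. CCF4-AM substrate added 2 h at room temperature; 460/530 nm emission ratio fitted upward versus DMSO.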
Structure (SMILES),outcome [1],outcome [2],outcome [3],outcome [4],outcome [5],outcome [6],outcome [7],outcome [8],AC50 [7],AC50 [4]
CC(=O)C1(C)CC2=C(CCCC2(C)C)CC1C (centres undefined),inactive,inactive,inactive,inactive,inactive,inactive,inactive,inactive,–,–
C=C(C)C(=O)OCCOCCOCCOCCOC(=O)C(=C)C,inactive,inactive,inactive,inactive,inactive,–,inactive,inactive,–,–
C1=CC2C3C=CC(C3)C2C1 (centres undefined),inactive,inactive,inactive,inactive,inactive,inactive,inactive,inactive,–,–
COc1ccc(CCC(C)=O)cc1,inactive,inactive,inactive,inactive,–,inactive,–,inactive,–,–
C=CC(=O)OCCCC,–,inactive,inactive,inactive,inactive,inactive,inactive,inactive,–,–
CCCC[P+](CCCC)(CCCC)CCCC,–,inactive,inactive,inactive,inactive,inactive,inactive,inactive,14.5 µM (active),–
CCc1ncc(C)[nH]1,inactive,–,–,inactive,inactive,inactive,inactive,inactive,–,–
Cc1ccc(S(=O)(=O)Oc2ccc(N=Nc3ccc(-c4ccc(N=Nc5c(O)ccc6cc(S(=O)(=O)O)cc(S(=O)(=O)O)c56)c(C)c4)cc3C)cc2)cc1,–,inactive,inactive,inactive,inactive,inactive,inactive,inactive,–,–
C=CCCCCCCCCCC,inactive,inactive,inactive,inactive,inactive,inactive,inactive,inactive,–,–
CC(Oc1cc(Cl)ccc1Cl)C(=O)O (centres undefined),inactive,inactive,inactive,–,–,–,inactive,–,–,–
COCCOCCOCCO,inactive,inactive,inactive,inactive,–,inactive,inactive,inactive,–,–
O=C(CC(=O)c1ccccc1)c1ccccc1,inactive,inactive,inactive,inactive,inactive,inactive,inactive,inactive,–,–
COC(C)(C)CCCC(C)CC=O (centres undefined),inactive,inactive,–,inactive,–,inactive,inactive,inactive,–,–
COC(=O)c1cccnc1,inactive,inactive,inactive,inactive,inactive,inactive,inactive,inactive,–,–
CCC(Cl)C(Cl)C(Cl)CC(Cl)C(Cl)C(C)Cl (centres undefined),inactive,inactive,inactive,inactive,inactive,inactive,inactive,inactive,–,–
Cc1ccc(N)c(S(=O)(=O)O)c1,inactive,–,inactive,inactive,–,inactive,inactive,inactive,–,–
CCOc1ccccc1O,inactive,inactive,–,–,–,inactive,inactive,inactive,–,–
Nc1ccccc1[N+](=O)[O-],inactive,inactive,inactive,inactive,inactive,inactive,inactive,inactive,–,–
C1CCCCC1,inactive,–,–,–,inactive,inactive,inactive,inactive,–,–
CSCCC=O,inactive,inactive,inactive,inactive,–,inactive,inactive,inactive,–,–
CCOC(=O)[C@@H](C)Oc1ccc(Oc2nc3ccc(Cl)cc3o2)cc1,inactive,inactive,–,inactive,–,inactive,–,–,–,–

Structure (SMILES),outcome [1],outcome [2],outcome [3],outcome [4],outcome [5],outcome [6],outcome [7],outcome [8],AC50 [7],AC50 [4]
OCCc1ccccc1,inactive,inactive,inactive,inactive,–,inactive,–,inactive,–,–
COC(CC(C)CCCC(C)(C)O)OC (centres undefined),inactive,–,–,–,inactive,inactive,–,inactive,–,–
O=C(O)c1ccc(O)cc1,inactive,inactive,inactive,inactive,inactive,inactive,–,inactive,–,–
CN(C)C(=S)SC(=S)N(C)C,inactive,inactive,inactive,inactive,inactive,inactive,–,inactive,–,–
CN1CCOCC1,inactive,inactive,–,inactive,–,inactive,inactive,inactive,–,–
c1ccc2cc(Nc3ccc(Nc4ccc5ccccc5c4)cc3)ccc2c1,–,inactive,inactive,inactive,inactive,inactive,inactive,inactive,–,73.5 µM (active)
CCCCC1(COC(=O)CCC(=O)O)C(=O)N(c2ccccc2)N(c2ccccc2)C1=O,inactive,inactive,inactive,inactive,inactive,inactive,inactive,inactive,–,–
C=C(C)C(=O)OCCOC1CC2CC1C1C=CCC21 (centres undefined),–,inactive,inactive,inactive,inactive,inactive,inactive,–,–,–
CCCCCCCCCCCCCCCC(=O)OC/C=C(C)/C=C/C=C(C)/C=C/C1=C(C)CCCC1(C)C,inactive,–,inactive,inactive,–,–,inactive,inactive,–,–
CCCC(=O)c1ccccc1,inactive,inactive,inactive,inactive,inactive,inactive,–,inactive,–,–
CCCC(C)=O,inactive,inactive,inactive,inactive,inactive,inactive,inactive,inactive,–,–
c1ccc2[nH]cnc2c1,inactive,inactive,inactive,inactive,inactive,inactive,–,inactive,–,–
C#CC(C)N(C)C(=O)Nc1ccc(Cl)cc1 (centres undefined),inactive,inactive,–,inactive,inactive,inactive,inactive,inactive,–,–
COc1ccccc1N=Nc1c(S(=O)(=O)O)cc2cc(S(=O)(=O)O)cc(NC(C)=O)c2c1O,–,inactive,inactive,inactive,inactive,inactive,–,inactive,–,–
CCCC(=O)C(CC)Sc1ccoc1C (centres undefined),–,–,inactive,inactive,inactive,–,inactive,inactive,–,–
Cc1cc(CCC(=O)OCCOCCOCCOC(=O)CCc2cc(C)c(O)c(C(C)(C)C)c2)cc(C(C)(C)C)c1O,–,inactive,inactive,–,–,–,inactive,inactive,–,–
CC(C)NCC(O)COc1ccc(CC(N)=O)cc1 (centres undefined),–,inactive,–,–,–,inactive,inactive,–,–,–
CCCCCCCCCCCCN1CCCCCC1=O,–,inactive,inactive,inactive,–,inactive,–,inactive,–,–
COc1ccc(N)c([N+](=O)[O-])c1,–,–,inactive,inactive,–,inactive,inactive,inactive,–,–
CC(=O)O[C@H]1C[C@@H]2CC[C@@]1(C)C2(C)C,–,inactive,–,inactive,–,inactive,inactive,–,–,–
C[N+](C)(C)CCCCCC[N+](C)(C)C,–,inactive,–,–,inactive,inactive,–,inactive,–,–

Structure (SMILES),outcome [1],outcome [2],outcome [3],outcome [4],outcome [5],outcome [6],outcome [7],outcome [8],AC50 [7],AC50 [4]
O=C(O)COCC(=O)O,–,inactive,–,inactive,–,–,inactive,inactive,–,–
COC(C)(C)CCO,–,inactive,–,–,–,inactive,inactive,inactive,–,–
CN(C)CCOC(C)(c1ccccc1)c1ccccn1 (centres undefined),–,inactive,–,inactive,inactive,inactive,inactive,inactive,–,–
Nc1ccn([C@H]2CS[C@@H](CO)O2)c(=O)n1,–,inactive,–,inactive,–,inactive,–,inactive,–,–
CC(C)CCCCCCCCCCCCCCC(=O)O,–,inactive,inactive,inactive,–,inactive,–,inactive,–,–
CCCCCCCCN1CCCC1=O,–,–,–,inactive,–,inactive,inactive,inactive,–,–
c1ccc(Oc2ccccc2)cc1,–,inactive,inactive,inactive,inactive,inactive,–,inactive,–,–
CC(C)CCCCCCc1ccc(OCCOCCO)cc1,–,–,inactive,inactive,inactive,inactive,inactive,inactive,–,–
C[C@H]1C[C@@H](O)CC(C)(C)C1,–,inactive,–,inactive,–,inactive,–,inactive,–,–
CCc1ccc(O)c(OC)c1,–,–,inactive,–,–,inactive,–,–,–,–
CCCCCC(C)=O,–,inactive,–,inactive,inactive,inactive,–,inactive,–,–
COS(=O)(=O)O,–,–,–,–,–,–,inactive,inactive,–,–
CC(=O)C(C)O (centres undefined),–,inactive,inactive,inactive,inactive,inactive,–,inactive,–,–
CCCN(CCC)S(=O)(=O)c1ccc(C(=O)O)cc1,–,inactive,inactive,inactive,inactive,inactive,inactive,inactive,–,–
CC(C)c1ccccc1O,–,inactive,inactive,inactive,inactive,–,inactive,–,–,–
FC(F)(F)COCC(F)(F)F,–,inactive,inactive,inactive,–,inactive,inactive,inactive,–,–
CCC(=O)O[C@@H]1C[C@H]2CC[C@]1(C)C2(C)C,–,–,–,inactive,–,inactive,–,inactive,–,–
O=C1CCCC=CCCCCCCCCCC1,–,inactive,–,inactive,inactive,–,–,–,–,–
Cc1cc(S(=O)(=O)O)ccc1N=Nc1c(O)ccc2ccccc12,–,inactive,–,inactive,inactive,–,inactive,–,–,–

# — PubChem BioAssay (EPA / NIEHS)
